Only some compounds are listed: those with a hit (about 2.1% of all), similar ones and a draw of the others.
Abeta rescue: restores growth of yeast expressing A-beta42 peptide. yeast expressing A-beta42, growth rescue, OD600, 48 h; response scale: 0% DMSO, 100% iron-clioquinol control. Potency, µM (highest dose often 46.1 µM), hits mostly activators. 0.063% of 410,000 active. AID 1347071; note: nearly all actives have a fitted effect of over 55% in size
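Yeast A-beta toxicity model in growth medium with pinned compounds, 48 h at 30 C; growth read as absorbance at 600 nm. Normalized to FeCl3/clioquinol equimolar mix (positive) and DMSO (negative).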
aSyn rescue: inhibitors of alpha-synuclein toxicity in yeast; Potency, µM (series often up to 46.1 µM), without a hit: at the top dose growth rescue (activation), usual class: activators; Yeast expressing alpha-synuclein, growth rescue, BacTiter-Glo, 24 h; 0.14% of 370,000 active; note: % of control where 0% means no effect; nearly all actives have a fitted effect of over 65% in size
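Readout is rescue of growth in alpha-synuclein-expressing yeast, so inhibitors of toxicity appear as activators. Growth after 24 hr at 30 deg C in galactose medium is quantified by luminescence.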
TDP43 rescue: rescues yeast growth from TDP-43 toxicity; TDP-43 expressing yeast growth rescue, BacTiter-Glo, 24 h; Potency, µM (doses to about 46.1 µM), for the others: at the top dose growth rescue (activation), most hits filed as activators; 1.8% of 410,000 active; note: % of control where 0% means no effect; nearly all actives have a fitted effect of over 50% in size
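Yeast cells expressing TDP-43 under galactose induction are exposed to compounds for 24 hr at 30 deg C. BacTiter-Glo luminescence measures growth, so protective compounds score as activators.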
FUS suppressor: rescues growth of FUS-expressing yeast. Potency, µM (series often up to 76.6 µM), usual class: activators. S. cerevisiae FUS-expressing, growth rescue, OD600, 24 h. 0.24% of 390,000 active. AID 1347120;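 note: plate controls were DMSO vehicle for no effect and reference control for full effect; nearly all actives have a fitted effect of over 55% in size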
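Yeast expressing FUS under galactose induction, OD 0.005 in 2% galactose medium; compounds in a dilution series, 24 h at 30C. Growth rescue by absorbance at 600 nm; CP55940 positive control, DMSO negative.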
An asterisk follows results filed as active; i = inactive; u = inconclusive; x = no result given; [ ] = remark or other dose. Calls come from the whole dose curve; as a rule, active = well fitted curve in the direction sought with a large enough effect; inconclusive = small, poorly fitted or top-dose-only effect, or another doubt; inactive = no such curve, though single readings can be large; an effect the other way counts as inactive or inconclusive. Potency is the fitted concentration of half-maximal effect.

SMILES	Abeta rescue	aSyn rescue	TDP43 rescue	FUS suppressor
O=C(c1cccc(S(=O)(=O)N2CCCCC2)c1)N1CCc2ccccc21	i	4.2%	-6.6%	2.82µM*
Cc1ccccc1OCCn1cc(C=O)c2ccccc21	i	4.2%	u	i
Clc1ccc(CSc2nccn2Cc2ccccc2)cc1	i	2.7%	15.8µM*	i
O=C(N/N=C\c1ccc(Cl)s1)C1COc2ccccc2O1 (stereo unspecified)	u	0.6%	17.8µM*	i
COc1ccc(F)cc1S(=O)(=O)NCCc1csc2nc(-c3cccc(C)c3)nn12	i	x	10.3%	u
O=C(Nc1cccc(NC(=O)c2ccccc2Cl)c1)c1ccco1	i	-11.1%	17.8µM*	i
O=C(NCc1cccc(Cl)c1)c1cccc(C(F)(F)F)c1	i	-0.3%	u	i
COc1cccc(-c2sc3ccc(OC)cc3c2C#CCC(C)O)c1 (stereo unspecified)	i	-1.4%	25.1µM*	u
Cc1cc(NC(c2cccnc2)c2ccc3cccnc3c2O)no1 (stereo unspecified)	i	14.1%	1.8%	i
COC(=O)c1ccc(/C=C/C(=O)c2ccc(OC)cc2)cc1	i	1.4%	-4.8%	i
CC(=O)c1ccccc1NC(=O)COC(=O)C1CCCN1S(=O)(=O)c1ccccc1F (stereo unspecified)	i	14.1µM*	16.7%	i
Cc1ccc(S(=O)(=O)Nc2c(C)cc([N+](=O)[O-])cc2C)cc1	i	17.9%	14.1µM*	x
Cc1nn(CCC(=O)Nc2ccc(Cl)cc2)c(C)c1S(=O)(=O)N1CCCCC1	i	x	10.1%	i
CNc1cncc(-c2cccc(OC)c2F)n1	i	3.0%	28.2µM*	i
COc1ccc(Nc2nc(C)c(-c3ccccc3)s2)cc1	i	-18.1%	12.6µM*	x
C[C@H](NS(=O)(=O)c1ccc([N+](=O)[O-])cc1)C(=O)NCCNC(=O)[C@@H](C)NS(=O)(=O)c1ccc([N+](=O)[O-])cc1	x	x	x	i
O=c1c2ccccc2nnn1Cc1ccccc1	i	8.9%	17.8µM*	i
CCc1ccccc1N1C(=O)N(Cc2cc(=O)n3ccccc3n2)c2ccccc2S1(=O)=O	i	x	11.2µM*	31.6µM*
CCCc1nc2ccc(NC(C)=O)cc2c(=O)n1Cc1ccccc1Cl	i	-1.4%	20µM*	i
CCn1c2ccccc2c2cc(C=Nn3c(-c4ccccn4)n[nH]c3=S)ccc21	x	x	x	i
Cc1c(OCc2ccccc2)cccc1OCc1ccccc1	i	-11.4%	0.0%	i
O=C(CCC(=O)c1cccs1)OCc1ccc([N+](=O)[O-])cc1	i	-0.4%	11.2µM*	i
Cc1ccc(/C=C(\NC(=O)c2ccc(C)cc2)c2nc(=S)[nH][nH]2)cc1	i	27.8%	20µM*	i
CC1(C(=O)NCc2cccc(C(F)(F)F)c2)CCN1Cc1cc2ccccc2o1 (stereo unspecified)	i	12.7%	0.0%	i
N/C(=N\OC(=O)c1ccc2ccccc2c1)c1ccccn1	i	-6.8%	-13.1%[0.397 µM]	i
SMILES	Abeta rescue	aSyn rescue	TDP43 rescue	FUS suppressor
Cc1ccc(-c2onc(C)c2C)cc1S(=O)(=O)N1CCC(C)CC1	i	x	19.7%	u
O=C(c1ccc(-c2ccc([N+](=O)[O-])cc2)o1)N1CCCCC1	i	0.1%	12.6µM*	i
CCOC(=O)C1CCN(C(=O)Cn2nc(CC)n3c(cc4sccc43)c2=O)CC1	i	x	-11.1%	i
OC(c1ccc(F)cc1)c1nc(-c2ccc(F)c(Cl)c2)cs1 (stereo unspecified)	i	-59.3%	-85.5%	i
COc1ccc(S(=O)(=O)Nc2cccc3c2O[C@H](CN(C)S(=O)(=O)c2ccc(Cl)cc2)[C@H](C)CN([C@H](C)CO)C3=O)cc1	i	-7.2%	0.0%	10µM*
Clc1cccc(-c2nc3ccc(Cl)cn3c2Cc2ccccc2)c1	i	19.4%	15.8µM*	i
C=CCC[C@H](Cc1ccc(F)cc1)C(=O)OC[C@@H](C)NC(=O)[C@@H](CC=C)CC(=O)N[C@@H](CO)Cc1ccccc1	i	-3.5%	20.1%	i
COc1ccc2c(c1)CC/C2=N\OC(=O)c1cccc(C)c1	i	-53.9%	5.01µM*	x
CC(=O)c1cccc(-c2ccnc3c2CC(C(=O)Nc2ccc(Cl)cc2)O3)c1 (stereo unspecified)	i	16.1%	16.6%	u
CCC(=O)N1CCc2cc(CNS(=O)(=O)c3ccc(C(C)C)cc3)ccc21	i	x	20µM*	i
O=C(c1cccc(S(=O)(=O)N2CCCCCC2)c1)N1CCN(c2ccccc2F)CC1	i	8.1%	u	i
Fc1ccccc1Cn1c(-c2ccccc2)nc2ccccc21	i	x	22.4µM*	i
O=C(Nc1ccccc1Oc1ccccc1)NC1CCCCN(Cc2ccc(Cl)cc2)C1=O (stereo unspecified)	x	x	x	i
O=C1C(=O)N(Cc2ccc(-c3ccc(Cl)nc3)cc2)c2ccc(OC(F)(F)F)cc21	x	x	x	i
S=C(Nc1ccccc1)Nc1nccs1	u	-25.0%	12.6µM*	i
CN(C)CC(=O)N[C@@H]1C[C@@H]2O[C@@H](CO)CC[C@@H]2O[C@@H]1CCc1ccc(-c2ccc(F)cc2)cc1	x	x	x	i
Clc1ccc([C@H]2OC[C@@]3(CNC4CCCCC4)CS[C@H](c4ccc(Cl)cc4)N23)cc1	x	x	x	i
COC(=O)CNC(=O)CNC1(C(=O)NCCc2c[nH]c3ccccc23)CCCCC1	x	x	x	i
Cc1ccc(Nc2nc(C)cc(C)n2)c(Br)c1	i	-3.0%	10µM*	i
S=C(NCCCCc1ccccc1)NCc1ccccc1	15.8µM*	-0.1%	14.5%	i
CC(C)(C)NC(=S)Nc1ccc(Nc2ccccc2)cc1	u	-14.9%	10.4%	i
COc1ccc(/C=C/c2nccc3ccccc23)cc1OC	x	1.4%	x	x
CCCCC(=O)NNC(=S)NC(=O)c1ccc([N+](=O)[O-])cc1	u	31.6µM*	20µM*	i
Cc1nc(-c2ccccc2)sc1CCNC(=O)c1ccco1	i	-14.1%	17.8µM*	i
